The values that follow come from PubChem BioAssay (NCI).

This is part of a sample that, as a whole, favours compounds with a hit. Of some 83,000 tested, about 20% had one in any assay.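 Compound tested at a single concentration for 48 hours in 96-well plates; a percent growth value below 10 was scored as active.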 Calls of active or inactive are those of the source.

The experiment has as its system KM12 colon. Kind of experiment: NCI-60 one-dose screen, 48 h (100 = growth as untreated, 0 = no growth, -100 = all killed). The note with it: 10 µM unless noted.
With `O=C(NCCCNc1nccc(-n2ccc3cccnc32)n1)c1c(F)cccc1F`, the growth is 106% (inactive).

Take `COc1ccc(C(=O)c2cc(OC)c3c(c2)OCO3)cc1O`: the growth is 4.48% (active).

On to `Cc1cc(C(C)(C)C)ccc1S`, for which the growth is 112% (inactive).

As for `Cn1cnc2c(N3CCN(C(=O)OCc4ccc5c(Cl)cc(Cl)c(O)c5n4)CC3)nc(Cl)nc21`, the growth was 56.9% (inactive).

In the case of `Fc1ccccc1-c1nc(-c2nc3cc(Cl)c(Cl)cc3[nH]2)c2ccccn12`, the growth was 80.5% (inactive).

For `C1=Cc2ccccc2N(c2nnc(-c3ccccc3)o2)c2ccccc21`, the growth is 92.3% (inactive).

In the case of `COc1cc(C2CC(c3ccc4c(c3)OCO4)=NN2C=O)cc(OC)c1OC` (centres undefined), the growth was 23.3% (inactive).

As to `COc1ccc(/C=C2/C(=O)NC(SCC(=O)N3CCN(c4cc5c(cc4F)c(=O)c(C(=O)O)cn5C4CC4)CC3)=NC2N)cc1OC` (centres undefined), the growth was 106% (inactive).

For the compound `COc1cc(C2CC(c3ccc4c(c3)OCO4)=NN2C(C)=O)cc(OC)c1OC` (centres undefined), the growth was 30.6% (inactive).

In the case of `COc1cc(NCCCCCN)c2ncccc2c1`, the growth is 109% (inactive).

For `C=C1CCC2C(C)(CO)C(O)CCC2(C)C1C/C=C1/C(=O)OCC1Oc1ccccc1C` (centres undefined), the growth is 78.3% (inactive).

Consider `CCCCCCCCCCCCCCCCNC(=O)OC(C)C`, for which the growth is 0.501% (active).

For the compound `O=C(/C=C/c1cc(-c2ccc3c(c2)OCO3)n[nH]1)c1ccc2c(c1)OCO2`, the growth is 94.6% (inactive).

For `c1cc(C2=N[C@@H]3c4ccccc4C[C@@H]3O2)nc(C2=N[C@@H]3c4ccccc4C[C@@H]3O2)c1`, the growth is 103% (inactive).

With `COc1ccccc1CNCCCN1C(=O)c2ccc3c4c(ccc(c24)C1=O)C(=O)N(CCCNCCCCNCCCN)C3=O`, the growth was -18.7% (active).

As to `NC(=N\N=C/c1ccc(O)cc1)/C(N)=N\N=C/c1ccc(O)cc1`, the growth was 23.6% (inactive).

Turning to `COc1ccc(-c2c(N)n[nH]c2-c2cc(OC)c3c(c2)OCCO3)cc1`, the growth is 40.4% (inactive).

As for `C=C1CCC2C(C)(CO)C(O)CCC2(C)C1C/C=C1/C(=O)OCC1O/C=C/c1ccccc1` (centres undefined), the growth was 74.8% (inactive).

`CC(C)(C)n1cc(-c2ccnc(NCCNS(=O)(=O)c3ccc(F)cc3)c2)c(-c2cccc(O)c2)n1`: the growth is 36.1% (inactive).

For the compound `COc1ccc2c(c1)OC1=C(C(=O)OC1)C2c1cc(OC)c2c(c1)OCO2` (centres undefined), the growth was 1.61% (active).

With `CC(C)OC(=O)N1CCOCC1`, the growth was 100% (inactive).

Consider `CC12CCC3C4(C)COC(c5ccccc5Cl)OC4CCC3(C)C1CC(C1=CCOC1=O)O2` (centres undefined), for which the growth is 59.9% (inactive).

For `CCCOC(=O)n1cccc1`, the growth is 99.7% (inactive).

For the compound `O=S(=O)(NCCCNc1nccc(-n2ccc3cccnc32)n1)c1cccc(C(F)(F)F)c1`, the growth was 98% (inactive).

As for `Cc1ccc(S(=O)(=O)NCCNc2cc(-c3cn(C(C)(C)C)nc3-c3cccc(O)c3)ccn2)cc1`, the growth is 65.1% (inactive).

`Cc1ccc(S(=O)(=O)NCCCNc2cc(-c3cn(C(C)(C)C)nc3-c3cccc(O)c3)ccn2)cc1`: the growth was 39.8% (inactive).

As to `C=C1CCC2C(C)(CO)C(O)CCC2(C)C1CC(NCc1ccccc1)C1=CCOC1=O` (centres undefined), the growth was 104% (inactive).

On to `COc1ccc2c(c1)NC1=C(C(=O)OC1)C2c1cc(OC)c2c(c1)OCO2` (centres undefined), for which the growth is 2.35% (active).

Consider `COc1cc(Nc2ncccc2C(=O)NCc2cn(Cc3cccc(Oc4ccccc4)c3)nn2)cc(OC)c1`, for which the growth is 16.7% (inactive).

For `CC12CCC3C4(C)COC(c5ccco5)OC4CCC3(C)C1CC(C1=CCOC1=O)O2` (centres undefined), the growth is 103% (inactive).

In the case of `C=C1CCC2C3(C)COC(C)(C)OC3CCC2(C)C1C/C=C1/C(=O)OCC1Oc1ccccc1OC` (centres undefined), the growth was 97.9% (inactive).

As to `O=C(/C=C/c1ccccc1)c1cccc(O)c1`, the growth was -29.4% (active).

`CC(C)(C)n1cc(-c2ccnc(NCCCNS(=O)(=O)c3ccc(F)cc3)c2)c(-c2cccc(O)c2)n1`: the growth is 28.2% (inactive).

For the compound `COc1cc(C2C3=C(COC3=O)Nc3cc4c(cc32)OCO4)cc2c1OCO2` (centres undefined), the growth is 1.28% (active).

`O=C(NCCNc1nccc(-n2ccc3cccnc32)n1)c1ccc(C(F)(F)F)cc1`: the growth is 100% (inactive).

Consider `COc1cc(C2C3=C(COC3=O)Nc3cc4c(cc32)CCC4)cc2c1OCO2` (centres undefined), for which the growth was 3% (active).

`COc1ccc(-c2ccc(C)n2-c2ccc(-c3nc4cc(Cl)ccc4s3)cc2)cc1`: the growth is 89.1% (inactive).

`O=C(NCc1cn(Cc2cccc(Oc3ccccc3)c2)nn1)c1cccnc1Nc1ccc(F)cc1`: the growth is 34.4% (inactive).

With `CC12CCCC(CC(=O)c3[nH]c4ccccc4c31)C2` (centres undefined), the growth was 26.7% (inactive).
